The supplement of paper PMC10849652
The full data set covers some 7,900 targets. This sample favours those with a hit. About 0.6% of all pairs of compound and target were hits.

Legend:
Experiment in all cases: log2 fold change, soluble protein after heating vs DMSO (PISA); higher = thermal stabilisation; K562 cells, 10 uM, 30 min; active = over 0.2 and 3.5 SD of the protein, either way, in both replicates (recomputed)
erlotinib = compound: C#Cc1cccc(Nc2ncnc3cc(OCCOC)c(OCCOC)cc23)c1 [erlotinib]
Summary of the method: (§1)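 Thermal stability values are relative to control samples and come from duplicates. They are expressed as log2 fold changes. For measurement, K562 cells (2×10^6 cells/mL) received 10 μM compound for 30 min, and aliquots were heated for 3 min over 48°C-58°C, pooled, and extracted at 4°C in PBS with 0.5% NP-40. Soluble protein, the supernatant after 21,000xg for 90 min, was quantified by TMTpro 16plex LC-MS/MS with equalised channel sums.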

[1] = compound: C/C(=N\NC(=O)C1=CC(=CC=C1)S(=O)(=O)N2CCOCC2)/C3=C(C=CC(=C3)Cl)O
Summary of the method: as §1

[2] = compound: C1=CC(=C(C=C1Cl)C2=NC3=NC=CN=C3C(=N2)NC4=CC=NC=C4)F
Summary of the method: as §1

[3] = compound: C1=CC(=CC=C1C2=NC3=C(N2)C=C(C=C3)C(=O)N)OC4=CC=C(C=C4)Cl
Summary of the method: as §1

[4] = compound: C1=CC2=C(C=CC(=C2)/C=C\3/C(=O)NC(=NCC4=CC=CS4)S3)N=C1
Summary of the method: as §1

[5] = compound: C1=CC2=NC=CN=C2C=C1/C=C/3\C(=O)NC(=O)S3
Summary of the method: as §1

[6] = compound: C1=CC=C(C=C1)C2=NC(=C(N2)C3=CC=NC=C3)C4=CC(=C(C=C4)Cl)O
Summary of the method: as §1

[7] = compound: C1=CC=C2C(=C1)C3=NNC4=CC=CC(=C43)C2=O
Summary of the method: as §1

[8] = compound: C1CCN(C1)C(=O)NC2=CC=CC(=C2)NC3=NC=C(C(=N3)NCCC4=CN=CN4)Br
Summary of the method: as §1

[9] = compound: C1CN(CCC1(CC2=CC=C(C=C2)Cl)N)C3=NC=NC4=C3C=CN4
Summary of the method: as §1

Measured: log2 fold change

POGLUT1 (UniProt Q8NBL1)
Chain of UniProt Q8NBL1 (Q8NBL1 whole entry, looked up): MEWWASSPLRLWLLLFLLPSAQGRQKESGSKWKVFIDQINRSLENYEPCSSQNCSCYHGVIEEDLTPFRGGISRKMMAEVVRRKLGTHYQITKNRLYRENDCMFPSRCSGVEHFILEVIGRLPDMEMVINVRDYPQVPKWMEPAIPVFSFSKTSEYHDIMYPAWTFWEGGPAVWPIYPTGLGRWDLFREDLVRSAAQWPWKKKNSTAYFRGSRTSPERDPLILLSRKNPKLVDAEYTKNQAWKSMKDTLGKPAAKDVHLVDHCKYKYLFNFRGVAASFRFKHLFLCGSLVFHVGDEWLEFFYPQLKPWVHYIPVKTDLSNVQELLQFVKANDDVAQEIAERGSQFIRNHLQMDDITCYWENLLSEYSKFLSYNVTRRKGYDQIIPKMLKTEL
inactive: erlotinib 0.006 | [1] -0.046 | [2] -0.041 | [3] -0.004 | [4] 0.055 | [5] 0.026 | [6] 0.167 | [7] -0.013 | [8] -0.007 | [9] -0.041

POLR2K (UniProt P53803)
inactive: erlotinib -0.081 | [1] 0.021 | [2] -0.037 | [3] 0.127 | [4] -0.017 | [5] 0.097 | [6] -0.1 | [7] -0.105 | [8] 0.005 | [9] 0.022

PSMC3 (UniProt P17980)
inactive: erlotinib -0.039 | [1] -0.107 | [2] -0.037 | [3] 0.008 | [4] -0.059 | [5] -0.025 | [6] -0.002 | [7] -0.001 | [8] 0.026 | [9] -0.004

PSMA3 (UniProt P25788)
inactive: erlotinib -0.052 | [1] -0.075 | [2] 0.016 | [3] 0.028 | [4] -0.073 | [5] -0.025 | [6] -0.023 | [7] 0.002 | [8] -0.008 | [9] 0.044

PRIM1 (UniProt P49642)
inactive: erlotinib 0.005 | [1] 0.011 | [2] -0.044 | [3] 0.049 | [4] -0.005 | [5] 0.027 | [6] -0.09 | [7] 0.061 | [8] -0.033 | [9] -0.074

PLBD1 (UniProt Q6P4A8)
Chain of UniProt Q6P4A8 (Q6P4A8 whole entry, looked up): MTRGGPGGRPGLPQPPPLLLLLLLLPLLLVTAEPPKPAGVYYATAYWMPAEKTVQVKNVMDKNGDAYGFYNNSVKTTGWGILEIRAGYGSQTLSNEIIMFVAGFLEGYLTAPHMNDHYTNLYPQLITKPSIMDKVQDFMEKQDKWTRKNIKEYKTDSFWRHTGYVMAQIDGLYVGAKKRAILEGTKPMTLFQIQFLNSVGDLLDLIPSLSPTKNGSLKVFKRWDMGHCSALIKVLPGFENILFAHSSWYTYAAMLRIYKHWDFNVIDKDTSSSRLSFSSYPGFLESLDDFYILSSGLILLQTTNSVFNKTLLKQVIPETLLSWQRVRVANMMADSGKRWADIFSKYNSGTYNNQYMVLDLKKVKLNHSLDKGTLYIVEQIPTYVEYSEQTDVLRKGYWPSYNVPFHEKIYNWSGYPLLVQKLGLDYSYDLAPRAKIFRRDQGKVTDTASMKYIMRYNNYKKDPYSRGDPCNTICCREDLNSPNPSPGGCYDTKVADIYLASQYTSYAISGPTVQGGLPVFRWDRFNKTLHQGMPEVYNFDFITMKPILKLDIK
inactive: erlotinib 0.05 | [1] -0.008 | [2] 0.024 | [3] 0.037 | [4] 0.09 | [5] 0.024 | [6] 0.036 | [7] -0.01 | [8] 0.037 | [9] 0.009

PPT2 isoform 3 (UniProt Q9UMR5)
inactive: erlotinib 0 | [1] 0.056 | [2] 0.033 | [3] -0.001 | [4] -0.026 | [5] -0.02 | [6] 0.038 | [7] 0.039 | [8] -0.012 | [9] 0.031

POLR1A (UniProt O95602)
inactive: erlotinib -0.055 | [1] -0.236 | [2] 0.031 | [3] 0.058 | [4] 0.04 | [5] 0.005 | [6] 0.079 | [7] -0.096 | [8] 0 | [9] 0.125

PRPF38A (UniProt Q8NAV1)
Chain of UniProt Q8NAV1 (Q8NAV1 whole entry, looked up): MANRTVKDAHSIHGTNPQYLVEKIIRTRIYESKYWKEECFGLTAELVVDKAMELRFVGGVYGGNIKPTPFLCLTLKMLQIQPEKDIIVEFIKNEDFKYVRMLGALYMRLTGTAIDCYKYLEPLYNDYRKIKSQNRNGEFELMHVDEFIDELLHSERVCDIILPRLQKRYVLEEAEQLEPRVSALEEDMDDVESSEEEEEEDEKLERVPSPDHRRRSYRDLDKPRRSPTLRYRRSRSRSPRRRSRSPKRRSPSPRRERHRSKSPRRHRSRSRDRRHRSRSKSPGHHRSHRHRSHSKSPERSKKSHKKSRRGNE
inactive: erlotinib -0.032 | [1] 0.035 | [2] -0.01 | [3] 0.049 | [4] 0 | [5] -0.046 | [6] 0 | [7] -0.08 | [8] 0.008 | [9] 0.018

PHKG2 (UniProt P15735)
Chain of UniProt P15735 (P15735 whole entry, looked up): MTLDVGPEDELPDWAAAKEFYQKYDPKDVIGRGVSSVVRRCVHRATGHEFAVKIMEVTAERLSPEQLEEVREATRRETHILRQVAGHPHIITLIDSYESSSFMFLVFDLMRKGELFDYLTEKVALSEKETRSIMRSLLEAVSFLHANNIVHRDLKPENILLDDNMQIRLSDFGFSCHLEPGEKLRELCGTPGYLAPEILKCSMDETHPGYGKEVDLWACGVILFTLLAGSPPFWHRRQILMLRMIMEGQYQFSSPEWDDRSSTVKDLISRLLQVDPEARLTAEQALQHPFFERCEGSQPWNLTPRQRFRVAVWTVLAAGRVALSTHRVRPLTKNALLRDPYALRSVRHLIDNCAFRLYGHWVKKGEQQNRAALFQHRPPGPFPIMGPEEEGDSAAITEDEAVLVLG
inactive: erlotinib -0.067 | [1] -0.078 | [2] 0.021 | [3] -0.003 | [4] -0.055 | [5] -0.113 | [6] 0.034 | [7] 0.076 | [8] -0.159 | [9] 0.029

POLR3B (UniProt Q9NW08)
Chain of UniProt Q9NW08 (Q9NW08 whole entry, looked up): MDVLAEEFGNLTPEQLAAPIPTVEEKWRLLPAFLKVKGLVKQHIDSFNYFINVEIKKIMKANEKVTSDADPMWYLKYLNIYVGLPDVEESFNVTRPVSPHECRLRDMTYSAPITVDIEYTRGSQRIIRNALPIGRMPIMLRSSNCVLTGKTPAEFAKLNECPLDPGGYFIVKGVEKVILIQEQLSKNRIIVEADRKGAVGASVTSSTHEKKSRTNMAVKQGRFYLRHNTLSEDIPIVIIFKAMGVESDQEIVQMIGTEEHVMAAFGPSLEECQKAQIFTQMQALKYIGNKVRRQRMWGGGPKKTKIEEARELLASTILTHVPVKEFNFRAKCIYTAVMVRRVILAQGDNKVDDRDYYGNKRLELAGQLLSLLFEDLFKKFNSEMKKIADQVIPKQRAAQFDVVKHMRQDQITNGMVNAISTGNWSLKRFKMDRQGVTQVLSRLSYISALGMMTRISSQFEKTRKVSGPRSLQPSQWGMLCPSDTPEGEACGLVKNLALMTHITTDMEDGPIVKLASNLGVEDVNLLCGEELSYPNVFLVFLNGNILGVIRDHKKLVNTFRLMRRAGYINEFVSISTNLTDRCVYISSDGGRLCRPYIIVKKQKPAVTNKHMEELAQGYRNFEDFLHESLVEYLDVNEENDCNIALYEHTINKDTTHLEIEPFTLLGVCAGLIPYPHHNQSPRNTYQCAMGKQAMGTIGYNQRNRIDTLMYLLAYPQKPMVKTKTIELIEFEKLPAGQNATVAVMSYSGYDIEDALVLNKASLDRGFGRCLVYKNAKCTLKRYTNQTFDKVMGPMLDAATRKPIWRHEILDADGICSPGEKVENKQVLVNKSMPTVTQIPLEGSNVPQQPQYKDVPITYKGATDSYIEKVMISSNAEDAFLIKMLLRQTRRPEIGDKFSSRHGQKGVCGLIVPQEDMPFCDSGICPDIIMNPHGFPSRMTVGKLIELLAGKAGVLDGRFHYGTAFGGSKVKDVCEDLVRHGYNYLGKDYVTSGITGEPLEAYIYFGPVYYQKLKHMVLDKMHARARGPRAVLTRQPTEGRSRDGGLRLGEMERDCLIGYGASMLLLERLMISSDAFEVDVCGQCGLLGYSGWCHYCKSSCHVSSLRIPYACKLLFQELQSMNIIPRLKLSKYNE
inactive: erlotinib -0.022 | [1] -0.027 | [2] -0.003 | [3] -0.09 | [4] 0.004 | [5] 0.022 | [6] 0.025 | [7] -0.018 | [8] 0.194 | [9] -0.088

POLD1 (UniProt P28340)
inactive: erlotinib 0.063 | [1] 0.039 | [2] -0.009 | [3] -0.016 | [4] 0.023 | [5] -0.024 | [6] 0.05 | [7] -0.058 | [8] -0.02 | [9] -0.022

PPM1G (UniProt O15355)
inactive: erlotinib 0.117 | [1] 0.118 | [2] 0.009 | [3] -0.017 | [4] 0.024 | [5] 0.035 | [6] -0.052 | [7] -0.022 | [8] -0.011 | [9] -0.065

PLD3 (UniProt Q8IV08)
inactive: erlotinib -0.012 | [1] 0.029 | [2] 0.054 | [3] 0.023 | [4] 0.04 | [5] 0.024 | [6] -0.061 | [7] 0.006 | [8] 0.001 | [9] 0.048

PRMT7 (UniProt Q9NVM4)
inactive: erlotinib 0.093 | [1] 0.132 | [2] 0.064 | [3] -0.017 | [4] 0.142 | [5] 0.018 | [6] -0.109 | [7] -0.039 | [8] 0.031 | [9] -0.031

PLK1 (UniProt P53350)
inactive: erlotinib -0.027 | [1] 0.035 | [2] 0.006 | [3] 0.079 | [4] -0.041 | [5] -0.017 | [6] -0.018 | [7] 0.058 | [8] -0.003 | [9] -0.039

PPOX (UniProt P50336)
inactive: erlotinib 0.112 | [1] 0.415 | [2] 0.156 | [3] 0.416 | [4] 0.039 | [5] -0.004 | [6] 0.095 | [7] 0.013 | [8] 0.051 | [9] -0.011

POTEI (UniProt P0CG38)
Chain of UniProt P0CG38 (P0CG38 whole entry, looked up): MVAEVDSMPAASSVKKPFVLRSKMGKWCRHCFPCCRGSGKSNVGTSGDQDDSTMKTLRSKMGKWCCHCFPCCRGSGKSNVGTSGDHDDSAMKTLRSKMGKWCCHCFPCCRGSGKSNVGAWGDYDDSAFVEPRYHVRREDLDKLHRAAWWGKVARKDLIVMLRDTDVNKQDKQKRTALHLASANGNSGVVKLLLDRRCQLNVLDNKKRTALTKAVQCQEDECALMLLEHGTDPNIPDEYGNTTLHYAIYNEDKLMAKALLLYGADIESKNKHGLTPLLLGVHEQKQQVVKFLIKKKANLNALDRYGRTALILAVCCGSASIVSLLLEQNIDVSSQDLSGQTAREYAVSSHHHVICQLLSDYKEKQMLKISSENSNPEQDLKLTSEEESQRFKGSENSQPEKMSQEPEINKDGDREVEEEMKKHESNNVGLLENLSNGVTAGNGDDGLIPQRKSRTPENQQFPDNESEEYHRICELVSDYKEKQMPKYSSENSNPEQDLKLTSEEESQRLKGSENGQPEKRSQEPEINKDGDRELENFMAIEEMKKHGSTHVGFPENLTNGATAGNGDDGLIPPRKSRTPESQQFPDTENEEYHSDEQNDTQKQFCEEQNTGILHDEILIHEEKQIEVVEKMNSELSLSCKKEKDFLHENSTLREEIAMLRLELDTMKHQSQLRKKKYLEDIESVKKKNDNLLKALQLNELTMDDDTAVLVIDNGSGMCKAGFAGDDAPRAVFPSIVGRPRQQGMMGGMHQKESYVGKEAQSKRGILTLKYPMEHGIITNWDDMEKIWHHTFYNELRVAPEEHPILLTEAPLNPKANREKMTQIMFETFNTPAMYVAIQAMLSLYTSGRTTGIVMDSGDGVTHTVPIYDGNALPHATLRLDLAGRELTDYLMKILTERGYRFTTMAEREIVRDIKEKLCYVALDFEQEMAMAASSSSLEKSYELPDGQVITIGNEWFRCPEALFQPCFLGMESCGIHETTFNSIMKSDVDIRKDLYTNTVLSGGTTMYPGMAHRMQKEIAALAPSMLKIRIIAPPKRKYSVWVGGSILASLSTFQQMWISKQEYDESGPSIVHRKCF
inactive: erlotinib 0.023 | [1] 0.007 | [2] -0.009 | [3] 0.011 | [4] -0.037 | [5] -0.052 | [6] 0.045 | [7] 0.038 | [8] -0.003 | [9] 0.046

PTDSS1 (UniProt P48651)
inactive: erlotinib -0.076 | [1] -0.12 | [2] -0.099 | [3] 0.045 | [4] -0.031 | [5] -0.114 | [6] 0.03 | [7] 0.041 | [8] 0.016 | [9] -0.058

PRPF31 (UniProt Q8WWY3)
inactive: erlotinib 0.105 | [1] 0.194 | [2] 0.05 | [3] 0 | [4] 0.217 | [5] 0 | [6] 0.027 | [7] 0.076 | [8] -0.067 | [9] 0.129

PUF60 (UniProt Q9UHX1)
Chain of UniProt Q9UHX1 (Q9UHX1 whole entry, looked up): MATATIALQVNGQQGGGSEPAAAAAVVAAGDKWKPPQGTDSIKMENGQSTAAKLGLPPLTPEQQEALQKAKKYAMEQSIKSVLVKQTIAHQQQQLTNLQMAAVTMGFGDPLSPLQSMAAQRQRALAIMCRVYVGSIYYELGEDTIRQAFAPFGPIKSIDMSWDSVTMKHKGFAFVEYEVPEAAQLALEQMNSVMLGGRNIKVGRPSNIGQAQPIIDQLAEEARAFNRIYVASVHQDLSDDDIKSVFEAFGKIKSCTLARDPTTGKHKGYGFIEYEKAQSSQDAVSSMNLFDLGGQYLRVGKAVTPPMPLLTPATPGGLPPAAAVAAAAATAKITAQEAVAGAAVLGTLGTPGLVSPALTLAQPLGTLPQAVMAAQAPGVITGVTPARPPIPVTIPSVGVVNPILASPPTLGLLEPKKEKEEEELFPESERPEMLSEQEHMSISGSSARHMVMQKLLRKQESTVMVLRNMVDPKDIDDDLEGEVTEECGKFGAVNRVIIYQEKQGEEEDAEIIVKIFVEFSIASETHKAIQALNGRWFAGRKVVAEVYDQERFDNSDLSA
inactive: erlotinib -0.011 | [1] 0.172 | [2] -0.005 | [3] 0.014 | [4] -0.071 | [5] -0.026 | [6] 0.013 | [7] 0.02 | [8] -0.072 | [9] -0.141

PI4K2A (UniProt Q9BTU6)
inactive: erlotinib -0.037 | [1] -0.01 | [2] 0.01 | [3] 0.019 | [4] 0.021 | [5] 0.071 | [6] -0.029 | [7] 0.01 | [8] -0.002 | [9] 0.046

PSMC2 (UniProt P35998)
inactive: erlotinib -0.05 | [1] -0.054 | [2] -0.057 | [3] 0.008 | [4] -0.001 | [5] -0.03 | [6] 0.019 | [7] 0.02 | [8] -0.007 | [9] -0.031

PRMT8 (UniProt Q9NR22)
inactive: erlotinib -0.008 | [1] 0.03 | [2] 0.159 | [3] -0.067 | [4] 0.099 | [5] -0.005 | [6] 0.122 | [7] 0.042 | [8] 0.012 | [9] 0.028

RAB11FIP1 (UniProt Q6WKZ4)
inactive: erlotinib 0.004 | [1] 0.074 | [2] 0.078 | [3] -0.039 | [4] 0.02 | [5] -0.004 | [6] 0.031 | [7] 0.009 | [8] -0.049 | [9] 0.027

PRPF38B (UniProt Q5VTL8)
inactive: erlotinib -0.016 | [1] 0.022 | [2] -0.049 | [3] 0.082 | [4] -0.184 | [5] -0.085 | [6] -0.027 | [7] -0.146 | [8] -0.018 | [9] -0.054

PMPCB (UniProt O75439)
inactive: erlotinib -0.022 | [1] 0 | [2] 0.031 | [3] 0.024 | [4] 0.019 | [5] 0.007 | [6] 0.023 | [7] 0.078 | [8] -0.014 | [9] 0.046

PRIM2 (UniProt P49643)
inactive: erlotinib 0.004 | [1] 0.038 | [2] 0.018 | [3] 0.015 | [4] 0.061 | [5] 0.009 | [6] 0.035 | [7] 0.035 | [8] -0.023 | [9] -0.071

PCLAF (UniProt Q15004)
inactive: erlotinib 0.073 | [1] -0.017 | [2] -0.066 | [3] 0.016 | [4] -0.039 | [5] 0.033 | [6] -0.105 | [7] -0.13 | [8] -0.036 | [9] 0.032

PIGT (UniProt Q969N2)
Chain of UniProt Q969N2 (Q969N2 whole entry, looked up): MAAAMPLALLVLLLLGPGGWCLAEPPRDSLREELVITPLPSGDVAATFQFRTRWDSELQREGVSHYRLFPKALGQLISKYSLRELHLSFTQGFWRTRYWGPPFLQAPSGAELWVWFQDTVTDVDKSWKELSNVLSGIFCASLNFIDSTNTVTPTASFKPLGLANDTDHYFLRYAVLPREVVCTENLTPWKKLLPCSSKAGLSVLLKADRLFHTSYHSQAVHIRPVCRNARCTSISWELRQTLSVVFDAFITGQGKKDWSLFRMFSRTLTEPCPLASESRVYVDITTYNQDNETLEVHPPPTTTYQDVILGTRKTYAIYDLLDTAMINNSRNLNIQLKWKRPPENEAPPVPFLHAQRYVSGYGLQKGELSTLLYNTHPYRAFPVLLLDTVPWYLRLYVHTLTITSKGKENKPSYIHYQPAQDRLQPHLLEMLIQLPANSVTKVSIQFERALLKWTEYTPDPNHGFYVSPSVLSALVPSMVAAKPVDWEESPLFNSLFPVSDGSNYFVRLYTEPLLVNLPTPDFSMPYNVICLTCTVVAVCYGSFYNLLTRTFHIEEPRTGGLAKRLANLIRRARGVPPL
inactive: erlotinib -0.045 | [1] 0.037 | [2] 0.002 | [3] 0.034 | [4] 0.009 | [5] -0.001 | [6] 0.011 | [7] 0.018 | [8] -0.006 | [9] -0.003
